The record followed here is publication PMC7819943, “Rice protein-binding microarrays: a tool to detect cis-acting elements near promoter regions in rice”.

Over roughly 35,000 sequences, “fluorescence intensity (a.u.)” has its median near 10,000; the highest 2% begin near 52,000. Many of the other results were omitted from the sample, so the highest values are more common in it than they were.

The target in the assay is T1, OsWOX13 (Oryza sativa, UniProt Q5QMM3 1-267).
T1 sequence: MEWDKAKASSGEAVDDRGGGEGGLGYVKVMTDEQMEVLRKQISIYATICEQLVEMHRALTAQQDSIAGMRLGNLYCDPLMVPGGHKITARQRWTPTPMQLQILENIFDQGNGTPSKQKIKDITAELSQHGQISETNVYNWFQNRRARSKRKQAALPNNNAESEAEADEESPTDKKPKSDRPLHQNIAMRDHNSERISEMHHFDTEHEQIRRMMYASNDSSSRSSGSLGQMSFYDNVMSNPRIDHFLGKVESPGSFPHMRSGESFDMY
The experiment in a line: protein-binding microarray (RPBM); PBS, 2% BSA, 51.3 ng/ul salmon testes DNA, 50 uM zinc acetate, 200 nM TF, 25 C, 1 h; high values mean tight binding. The following applies: protein: recombinant; tags: N-terminal polyhistidine and DsRed monomer fusion (pET32a); label: CyDye5-dUTP incorporated in the synthesized complementary strand; 3' TTTTT single-stranded linker to array surface; dsDNA, one strand shown. The gist of the method:
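Transcription factors were each fused at the N-terminus to a polyhistidine tag plus DsRed and expressed in E. coli BL21-CodonPlus before Ni–NTA purification. Binding to a double-stranded custom Agilent array was carried out with 200 nM protein at 25 °C for 1 h in PBS, 2% BSA, salmon testes DNA and 50 µM zinc acetate. The binding signal is per-feature fluorescence intensity, in arbitrary units, on an Axon 4000B scanner.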
In the case of “TGAAATTTCTCTTCATTTTGTTTTAAATCCTGGACAGACACGGAGTCACCTAGTGCAG”, the binding signal is 3370 fluorescence intensity (a.u.). Consider “AACAAGATTGTGATTCATACATCTGCATCTTATTTTGTATCGGAGTCACCTAGTGCAG”, for which the binding signal is 3650 fluorescence intensity (a.u.). The value for “CAACAGATTAATGACATGTCAACAGCTGCATGCTCTAGCTCGGAGTCACCTAGTGCAG” was 14200 fluorescence intensity (a.u.). With “CTGATTTGCAGTTCGTTCGTGCCTCTCACAATCAAACCCCCGGAGTCACCTAGTGCAG”, the binding signal was 14300 fluorescence intensity (a.u.).

As for “AGATGTTTGAATAATTGATACAATATCAGGAGCGAATATGCGGAGTCACCTAGTGCAG”, the binding signal was 4430 fluorescence intensity (a.u.). On to “GAAGTGATTGATATTTGAGCAATTAGTCCGTTGTCAGGGTCGGAGTCACCTAGTGCAG”, for which the binding signal was 62400 fluorescence intensity (a.u.). The value for “GTAATTAATTAACATTGCAATTAAGCACATAAGTTAATCACGGAGTCACCTAGTGCAG” was 27000 fluorescence intensity (a.u.); that for “ATATGATTATGTGATAATGTTTGAGAGTACAAACAAATGACGGAGTCACCTAGTGCAG” was 19000 fluorescence intensity (a.u.); that for “TTGTAAATTACCTGCAAGGAAGAATTAACCAAGATGTCTTCGGAGTCACCTAGTGCAG” was 5040 fluorescence intensity (a.u.). The value for “ATAATTAGATTAAAATAGATTTTACCCGTTGCAATGCACGCGGAGTCACCTAGTGCAG” was 56200 fluorescence intensity (a.u.); that for “AGCCTAATTAATCTATAATTAGAGAATGTTTACTGTAGCACGGAGTCACCTAGTGCAG” was 46200 fluorescence intensity (a.u.); that for “TCAATTAATTAATTAATTAACTACACTTTCACACGAGTCTCGGAGTCACCTAGTGCAG” was 52700 fluorescence intensity (a.u.).

In the case of “TCTAAATGATTGTTATTTTCTTTCCTATTGTAAAGTTCAACGGAGTCACCTAGTGCAG”, the binding signal was 18900 fluorescence intensity (a.u.). In the case of “GTGCTAATATAATTTAAATAACTAGTTTGACGGACAAATCCGGAGTCACCTAGTGCAG”, the binding signal was 10800 fluorescence intensity (a.u.).

As for “TTAGATAGATTAATATGTGATAGATCTTCACAAACAGACACGGAGTCACCTAGTGCAG”, the binding signal is 54900 fluorescence intensity (a.u.). In the case of “TATAAATATAATTTATCCAAAGAGCATTTATAAGGACTTCCGGAGTCACCTAGTGCAG”, the binding signal was 4240 fluorescence intensity (a.u.). The value for “CTAATGACGAATTAATTAGAATTAATAGATTTATCTTGCACGGAGTCACCTAGTGCAG” was 53300 fluorescence intensity (a.u.); that for “TCTAAACTGATAATTGCAAATTGTAATTGATAGCATTGAGCGGAGTCACCTAGTGCAG” was 63700 fluorescence intensity (a.u.); that for “ATTGATGATTGAAATTTGCTGTGCAAATCGAGAACTGAAGCGGAGTCACCTAGTGCAG” was 53500 fluorescence intensity (a.u.). For the sequence “GAAGATGATGATGATTTAGCATGCAAATGAGCAGTTGACACGGAGTCACCTAGTGCAG”, the binding signal is 13800 fluorescence intensity (a.u.). The figure for “CCTAATTAATCCATAGCACATGTTTACTGTAGCGTCACATCGGAGTCACCTAGTGCAG” is 12400 fluorescence intensity (a.u.); for “GCACTAGTGATTGGAACAATATTAATTTCAGAAACATTGCCGGAGTCACCTAGTGCAG” it is 32700 fluorescence intensity (a.u.); for “GGAAAATGCTCTAATGATTGTTATGGAGTTTATCTGTAATCGGAGTCACCTAGTGCAG” it is 5570 fluorescence intensity (a.u.).

With “CCAATGATTGATCGATTTCTCTCCATACGCCGTGTGCCAACGGAGTCACCTAGTGCAG”, the binding signal is 59700 fluorescence intensity (a.u.). Turning to “GTTAATTTTGTCGAGTTAATTGGATCTTTGCTTTGATGGGCGGAGTCACCTAGTGCAG”, the binding signal was 57600 fluorescence intensity (a.u.). The value for “AAGCTGAAATTTGTTAGAGTAATAGTTGACACCATTACCACGGAGTCACCTAGTGCAG” was 3160 fluorescence intensity (a.u.); that for “ATAATTTTGAAATTATTAACATGATATAAATGAGATAGAGCGGAGTCACCTAGTGCAG” was 16200 fluorescence intensity (a.u.). In the case of “CTTAACTTTAAATATATAATTTTATAATAATTTTACGTTGCGGAGTCACCTAGTGCAG”, the binding signal was 17500 fluorescence intensity (a.u.).

As to “TGATGTTTCATCACTAATTTGTATTTGATAACCTGCATATCGGAGTCACCTAGTGCAG”, the binding signal is 5260 fluorescence intensity (a.u.). The figure for “GTTAGTAATGTTGATTAGTGCATGGCTTATTTGGTTGCACCGGAGTCACCTAGTGCAG” is 15600 fluorescence intensity (a.u.); for “AAGAATTGATAGATGAAACGTGATTAGATACTAACTATACCGGAGTCACCTAGTGCAG” it is 41200 fluorescence intensity (a.u.); for “TTTGTTGCTTTACTTGGGAGATTGATCGCTAAACGAGTCACGGAGTCACCTAGTGCAG” it is 3150 fluorescence intensity (a.u.). For the sequence “ACCCAAAATTAACTCTAAACTTAAGTTTCAAAATCTAAATCGGAGTCACCTAGTGCAG”, the binding signal was 7640 fluorescence intensity (a.u.). For “CTCAACATGAACTTCTTGATTACCTGTGACCCAGCCACGGCGGAGTCACCTAGTGCAG”, the binding signal is 3150 fluorescence intensity (a.u.). For “GGTAAATTGCAATACTCCGGATGTTCAGAGACAATAAGAGCGGAGTCACCTAGTGCAG”, the binding signal is 13900 fluorescence intensity (a.u.). The figure for “TGGAATGATGGATAAAGTCCAAGTTTGACCTGAGTCAAAGCGGAGTCACCTAGTGCAG” is 6270 fluorescence intensity (a.u.); for “AGGTTGCAATCATTGGCCAGACGTTGCATGTCGTTGTTGACGGAGTCACCTAGTGCAG” it is 13700 fluorescence intensity (a.u.). For “GGTTCAACGGTACCCTTGATTGCTATAGAGAGTGATATATCGGAGTCACCTAGTGCAG”, the binding signal was 4670 fluorescence intensity (a.u.). The value for “AGTAATTAGTATGACCACCCTAATATACGGTAGTATGGTACGGAGTCACCTAGTGCAG” was 27200 fluorescence intensity (a.u.); that for “TAGTGATTTTGTGAAATCTCAAAATATATTGATCCAGCTTCGGAGTCACCTAGTGCAG” was 5030 fluorescence intensity (a.u.); that for “TTTGGGTGTTAGTGTCTTAATTAGTGTGTGAGCCCCATCCCGGAGTCACCTAGTGCAG” was 3790 fluorescence intensity (a.u.).

Turning to “ATTAATCCACAATTATCAAAAGTTTACTGTAGCATCACATCGGAGTCACCTAGTGCAG”, the binding signal was 5730 fluorescence intensity (a.u.). For “CCCCATCTGTATTTTAAATTTATATCCGCCACTGATTGTACGGAGTCACCTAGTGCAG”, the binding signal is 4240 fluorescence intensity (a.u.).

For “GTTACCTATTAATTAATAGGAAGATGATATAAATAGTTTACGGAGTCACCTAGTGCAG”, the binding signal is 19400 fluorescence intensity (a.u.). Turning to “ACAACAACAGCTTTGATCAATCAATCCATCAACTCAGGTTCGGAGTCACCTAGTGCAG”, the binding signal was 11400 fluorescence intensity (a.u.).

On to “TCCAAATCCTACAATAATTGATTGAATCAAACACAGAAAGCGGAGTCACCTAGTGCAG”, for which the binding signal was 41200 fluorescence intensity (a.u.). Turning to “ATAATTAGTACCTTATAATAAGTAGCACAATCTTCGTGTTCGGAGTCACCTAGTGCAG”, the binding signal is 7900 fluorescence intensity (a.u.). The value for “TTGAATGACTACGAATTTGTTTAAATATTTGCATTCCATCCGGAGTCACCTAGTGCAG” was 7180 fluorescence intensity (a.u.); that for “TATTATTTATTTTGTTTGTGATTTGCTTTGTTATTAATAGCGGAGTCACCTAGTGCAG” was 8380 fluorescence intensity (a.u.); that for “GGCTAATAGTAGGTTGATTAGTCCTTATTGTGCTTGCCCTCGGAGTCACCTAGTGCAG” was 28500 fluorescence intensity (a.u.).

In the case of “TCATAATTAATTAGAAGTGGCTGCATGTGAGAATGTTTGGCGGAGTCACCTAGTGCAG”, the binding signal is 53800 fluorescence intensity (a.u.).

With “TATTAATTAATTAACCTTAATTAATAAACAGGCAAAAGAACGGAGTCACCTAGTGCAG”, the binding signal was 40700 fluorescence intensity (a.u.). Regarding “TTCAATTGATATAGACACAGATCTATGTGATTCACTGACACGGAGTCACCTAGTGCAG”, the binding signal was 21700 fluorescence intensity (a.u.).

Turning to “TGGATAATTAAGCTCATGAGACGACAACGAACAATGAATGCGGAGTCACCTAGTGCAG”, the binding signal is 8610 fluorescence intensity (a.u.).

Consider “CAGATCAATTTATCGAGATTGATCAAAAGCAAGATGATGCCGGAGTCACCTAGTGCAG”, for which the binding signal was 35000 fluorescence intensity (a.u.). Turning to “TATATTTAATTATTGATTTGATGTAACCAATTTAGTATTACGGAGTCACCTAGTGCAG”, the binding signal was 23400 fluorescence intensity (a.u.). The value for “TATAATTGAATAAATTTTCATATTATATTTATCTTGTGTTCGGAGTCACCTAGTGCAG” was 63100 fluorescence intensity (a.u.); that for “GTTTTATTCTGATTAAATTAAATGCCACAGGGACATTGTCCGGAGTCACCTAGTGCAG” was 9600 fluorescence intensity (a.u.).

In the case of “ATTAATTTGACCAACTTCATTCAACATGTAACATGGTCTCCGGAGTCACCTAGTGCAG”, the binding signal is 16600 fluorescence intensity (a.u.).

For “ATTAATTGAGTTTTATTTTATTGTAAATTTGATTTAATAGCGGAGTCACCTAGTGCAG”, the binding signal was 37200 fluorescence intensity (a.u.).

For the sequence “ATACTTAATTAATGATACGATAATTGAATTTATTCTCTCCCGGAGTCACCTAGTGCAG”, the binding signal was 49900 fluorescence intensity (a.u.). The value for “TGTATTTAATTAGTTTGACAGAAACAAATTTGCTCAGTTACGGAGTCACCTAGTGCAG” was 37100 fluorescence intensity (a.u.); that for “TTTAATTAAATTTAACATTAAATATATTTTGACTATTTGTCGGAGTCACCTAGTGCAG” was 53000 fluorescence intensity (a.u.).
